ST2 IL33 inh = inhibitors of human ST2 (IL1RL1) binding to IL-33, primary screen, biochemical, AlphaLISA; AID 1259354, 2018; inhibition, % for hits at 17 µM; actives 2.3% (n = 78,000); AlphaLISA ST2-Fc/biotin-IL-33 interaction, 1 h; Interleukin-1 receptor-like 1 (Homo sapiens), Q01638; in the data active = inhibition above about 30%
* hit, by the source's call; i = inactive. Shown is part of a subset that was picked to be rich in hits.

SMILES	ST2 IL33 inh
CCC(=O)N1c2ccc(S(=O)(=O)Nc3cc(C(=O)O)cc(C(=O)O)c3)cc2CC1C (configuration not stated)	i
CC(C)(C)c1cc(CN2CCC3(CCNCC3)C2)[nH]n1	i
O=[N+]([O-])c1cc(CN2CCOCC2)ccc1O	i
CNc1cc(-c2ccc3ccccc3n2)c2cc[nH]c2n1	52%*
CN(C)c1ccc(C(O)(c2ccc(N(C)C)cc2)c2ccc(N(C)C)cc2)cc1	97%*
COc1ccc(NS(=O)(=O)c2ccc3c(c2)CCN3C(=O)C2CCC2)cc1	i
CC1=CC[C@@H]2CN(C(=O)CCNC(=O)c3ccccc3F)C[C@@H]2C1	i
O=C1CSC(c2ccccc2Cl)N1c1ccccc1 (configuration not stated)	i
N#Cc1cccc([N+](=O)[O-])c1C#N	i
O=C1c2ccccc2NC(c2ccc(Br)cc2)N1Cc1ccccc1 (configuration not stated)	i
CCOc1ccc(C2Oc3c(cc(Br)cc3OC)C=C2[N+](=O)[O-])cc1OC (configuration not stated)	36%*
COC(=O)C1=C(C)NC2=C(C(=O)CC(c3ccc(Cl)cc3)C2)C1c1ccc(F)cc1 (configuration not stated)	i
CCCCNC(=O)c1cc(=O)[nH]c2ccc(S(=O)(=O)N3CCCCCC3)cc12	i
Cc1cccc(NC(=O)CCC2CCCCC2)n1	i
COc1ccc(C2CC(c3ccc(Br)cc3)=NN2C(=O)CCCC(=O)O)cc1 (configuration not stated)	i

Compound activity deposited in PubChem BioAssay by Paczesny and Yang Labs, IUPUI and University of Michigan.
